# Results: the supplement of paper PMC8728848
# The entries come from a sample that favours the strongest signals as a whole.
# How the values were obtained:
# Experiment in all cases: glycan array binding signal (z-score within array); higher = stronger binding
# Conditions in all cases: glycan notation: IUPAC condensed, linker removed
# [1] = target: Fuc(a1-2)Gal(b1-3)GalNAc(b1-4)[Neu5Ac(a2-3)]Gal(b1-4)Glc
# Outline: (§1)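 From the Consortium for Functional Glycomics database, 3228 arrays were curated, keeping only those whose protein sequence was available. Binding is given as a within-array Z-score averaged across arrays sharing a protein sequence and across linkers. Negative Z-scores can be read as non-binding.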
# [2] = target: Fuc(a1-2)Gal(b1-3)[Fuc(a1-4)]GlcNAc
# Outline: as §1
# [3] = target: Fuc(a1-2)Gal(b1-3)[Fuc(a1-4)]GlcNAc(b1-2)Man(a1-3)[Fuc(a1-2)Gal(b1-3)[Fuc(a1-4)]GlcNAc(b1-2)Man(a1-6)]Man(b1-4)GlcNAc(b1-4)GlcNAc
# Outline: as §1
# Fuc(a1-2)Gal(b1-4)Glc6S = target: Fuc(a1-2)Gal(b1-4)Glc6S
# Outline: as §1
# [4] = target: Fuc(a1-2)Gal(b1-4)GlcNAc(b1-3)Gal(b1-4)GlcNAc(b1-3)Gal(b1-4)GlcNAc
# Outline: as §1
# [5] = target: Fuc(a1-2)Gal(b1-4)[Fuc(a1-3)]GlcNAc(b1-3)[Neu5Ac(a2-6)Gal(b1-4)GlcNAc(b1-6)]Gal(b1-4)Glc
# Outline: as §1
# [6] = target: Fuc(a1-2)Gal6S(b1-4)Glc6S
# Outline: as §1
# [7] = target: Fuc(a1-2)[Gal(a1-3)]Gal(b1-3)GlcNAc
# Outline: as §1
# [8] = target: Fuc(a1-2)[Gal(a1-3)]Gal(b1-3)GlcNAc(b1-3)GalNAc
# Outline: as §1
# [9] = target: Fuc(a1-2)[Gal(a1-3)]Gal(b1-4)GlcNAc(b1-2)Man(a1-3)[Fuc(a1-2)[Gal(a1-3)]Gal(b1-4)GlcNAc(b1-2)Man(a1-6)]Man(b1-4)GlcNAc(b1-4)GlcNAc
# Outline: as §1
# [10] = target: Fuc(a1-2)[Gal(a1-3)]Gal(b1-4)GlcNAc(b1-6)GalNAc
# Outline: as §1
# [11] = target: Fuc(a1-2)[GalNAc(a1-3)]Gal(b1-3)GlcNAc
# Outline: as §1
# [12] = target: Fuc(a1-3)[Gal(b1-4)]GlcNAc(b1-4)Gal(b1-4)[Fuc(a1-3)]GlcNAc(b1-4)Gal(b1-4)[Fuc(a1-3)]GlcNAc
# Outline: as §1
# Gal(a1-2)Gal = target: Gal(a1-2)Gal
# Outline: as §1
# Gal(b1-3)GalNAc = target: Gal(b1-3)GalNAc
# Outline: as §1
# Gal(b1-3)GlcNAc = target: Gal(b1-3)GlcNAc
# Outline: as §1
# [13] = target: Gal(b1-3)GlcNAc(b1-3)Gal(b1-4)GlcNAc(b1-6)[Gal(b1-3)GlcNAc(b1-3)]Gal(b1-4)Glc
# Outline: as §1
# [14] = target: Gal(b1-3)GlcNAc(b1-3)Gal(b1-4)[Fuc(a1-3)]GlcNAc(b1-6)[Gal(b1-3)GlcNAc(b1-3)]Gal(b1-4)Glc
# Outline: as §1
# [15] = target: Gal(b1-4)GalNAc(b1-3)[Fuc(a1-2)]Gal(b1-4)GlcNAc
# Outline: as §1
# [16] = target: Gal(b1-4)GlcNAc(b1-2)Man(a1-3)[Gal(b1-4)GlcNAc(b1-2)][GlcNAc(b1-4)]Man(b1-4)GlcNAc(b1-4)GlcNAc
# Outline: as §1
# [17] = target: Gal(b1-4)GlcNAc(b1-2)Man(a1-3)[GlcNAc(b1-2)Man(a1-6)]Man(b1-4)GlcNAc(b1-4)GlcNAc
# Outline: as §1
# [18] = target: Gal(b1-4)GlcNAc(b1-2)Man(a1-6)Man(b1-4)GlcNAc(b1-4)GlcNAc
# Outline: as §1
# [19] = target: Gal(b1-4)GlcNAc(b1-2)Man(a1-6)[GlcNAc(b1-2)Man(a1-3)]Man(b1-4)GlcNAc(b1-4)GlcNAc
# Outline: as §1
# [20] = target: Gal(b1-4)GlcNAc(b1-3)Gal(b1-4)GlcNAc
# Outline: as §1
# [21] = target: Gal(b1-4)GlcNAc(b1-3)Gal(b1-4)GlcNAc(b1-3)Gal(b1-4)GlcNAc
# Outline: as §1
# [22] = target: Gal(b1-4)GlcNAc(b1-3)Gal(b1-4)[Fuc(a1-3)GlcNAc(b1-6)]Gal(b1-4)Glc
# Outline: as §1
# Gal3S(b1-4)GlcNAc6S = target: Gal3S(b1-4)GlcNAc6S
# Outline: as §1
# Gal3S4S(b1-4)GlcNAc = target: Gal3S4S(b1-4)GlcNAc
# Outline: as §1
# Gal6S(b1-4)GlcNAc6S = target: Gal6S(b1-4)GlcNAc6S
# Outline: as §1
# [23] = target: GalNAc(b1-3)Gal(a1-4)Gal(b1-4)GlcNAc(b1-3)Gal(b1-4)Glc
# Outline: as §1
binder,measurement,setting,value
"PRKCE (Homo sapiens), Q02156 (protein) MVVFNGLLKIKICEAVSLKPTAWSLRHAVGPRPQTFLLDPYIALNVDDSRIGQTATKQKTNSPAWHDEFVTDVCNGRKIELAVFHDAPIGYDDFVANCTIQFEELLQNGSRHFEDWIDLEPEGRVYVIIDLSGSSGEAPKDNEERVFRERMRPRKRQGAVRRRVHQVNGHKFMATYLRQPTYCSHCRDFIWGVIGKQGYQCQVCTCVVHKRCHELIITKCAGLKKQETPDQVGSQRFSVNMPHKFGIHNYKVPTFCDHCGSLLWGLLRQGLQCKVCKMNVHRRCETNVAPNCGVDARGIAKVLADLGVTPDKITNSGQRRKKLIAGAESPQPASGSSPSEEDRSKSAPTSPCDQEIKELENNIRKALSFDNRGEEHRAASSPDGQLMSPGENGEVRQGQAKRLGLDEFNFIKVLGKGSFGKVMLAELKGKDEVYAVKVLKKDVILQDDDVDCTMTEKRILALARKHPYLTQLYCCFQTKDRLFFVMEYVNGGDLMFQIQRSRKFDEPRSRFYAAEVTSALMFLHQHGVIYRDLKLDNILLDAEGHCKLADFGMCKEGILNGVTTTTFCGTPDYIAPEILQELEYGPSVDWWALGVLMYEMMAGQPPFEADNEDDLFESILHDDVLYPVWLSKEAVSILKAFMTKNPHKRLGCVASQNGEDAIKQHPFFKEIDWVLLEQKKIKPPFKPRIKTKRDVNNFDQDFTREEPVLTLVDEAIVKQINQEEFKGFSYFGEDLMP",glycan array binding signal (z-score),[1],-0.414
same,glycan array binding signal (z-score),[2],-0.08
same,glycan array binding signal (z-score),[3],3.82
same,glycan array binding signal (z-score),Fuc(a1-2)Gal(b1-4)Glc6S,0.01
same,glycan array binding signal (z-score),[4],-0.376
same,glycan array binding signal (z-score),[5],-0.275
same,glycan array binding signal (z-score),[6],3.89
same,glycan array binding signal (z-score),[7],-0.168
same,glycan array binding signal (z-score),[8],0.498
same,glycan array binding signal (z-score),[9],-0.355
same,glycan array binding signal (z-score),[10],4.32
same,glycan array binding signal (z-score),[11],-0.107
same,glycan array binding signal (z-score),[12],-0.315
same,glycan array binding signal (z-score),Gal(a1-2)Gal,0.035
same,glycan array binding signal (z-score),Gal(b1-3)GalNAc,-0.389
same,glycan array binding signal (z-score),Gal(b1-3)GlcNAc,-0.364
same,glycan array binding signal (z-score),[13],-0.234
same,glycan array binding signal (z-score),[14],-0.277
same,glycan array binding signal (z-score),[15],0.061
same,glycan array binding signal (z-score),[16],-0.146
same,glycan array binding signal (z-score),[17],2.61
same,glycan array binding signal (z-score),[18],-0.31
same,glycan array binding signal (z-score),[19],1.3
same,glycan array binding signal (z-score),[20],-0.365
same,glycan array binding signal (z-score),[21],0.155
same,glycan array binding signal (z-score),[22],-0.176
same,glycan array binding signal (z-score),Gal3S(b1-4)GlcNAc6S,6.34
same,glycan array binding signal (z-score),Gal3S4S(b1-4)GlcNAc,8.77
same,glycan array binding signal (z-score),Gal6S(b1-4)GlcNAc6S,3.2
same,glycan array binding signal (z-score),[23],-0.217
